This is an account of results in PubChem BioAssay (NCATS).

Structures are written as SMILES. Results filed as inconclusive are left out. Active and inactive are the calls of the source. Unless noted, calls follow the shape of the dose curve; as a rule, active = well fitted curve in the direction sought with a large enough effect; inconclusive = small, poorly fitted or top-dose-only effect, or another doubt; inactive = no such curve, though single readings can be large; an effect the other way counts as inactive or inconclusive.

Assay [1] addresses Guanine nucleotide-binding protein G(i) subunit alpha-1 (Homo sapiens) (UniProt P63096). As to the kind of experiment: qHTS Assay for Inhibitors of RGS12 GoLoco Motif Activity (Green Fluorophore) (AID 879).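 Also: negative values mean loss of peptide binding seen as reduced polarization.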 Particulars: Galphai1/FITC-RGS12 GoLoco peptide, fluorescence polarization; series mostly up to 57.1 µM. The method in brief: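 A drop in FITC polarization marked displacement of the FITC-tagged RGS12 GoLoco peptide (10 nM) from Gαi1 (50 nM). Compounds were incubated 10 min at room temperature in Tris pH 7.5 buffer containing 150 mM NaCl, 0.1 mM GDP and 0.05% NP40; unlabeled peptide titration served as control.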
A general note: In qHTS, concentration-response curves come from the screen itself.

Assay [2] concerns the target Muscarinic acetylcholine receptor M1 (Rattus norvegicus) (UniProt P08482). As to the kind of experiment: qHTS Assay for Antagonists of Acetylcholine Muscarinic M1 Receptor: Measurement of IP-One Response (AID 944). Also: nearly all actives have a fitted effect of over 75% in size. Particulars: CHO-M1 cells, IP-One HTRF, antagonist mode; series mostly up to 46.1 µM. The method in brief: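 Antagonist mode with rat M1 receptor transfected into CHO cells. Compound is added first for 10 min, carbachol at its EC80 follows for 30 min, and lysis reagents then allow TR-FRET detection of accumulated IP1.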

In assay [3] the target is Pyruvate kinase (Leishmania mexicana) (UniProt Q27686). Description: qHTS Validation Assay for Inhibitors of Leishmania Mexicana Pyruvate Kinase (AID 945). Particulars: purified L. mexicana pyruvate kinase, enzyme activity, E451W mutant enzyme; series mostly up to 57.5 µM. In short, it runs like this: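 Eight-point qHTS titrations; enzyme 0.2 nM LmPYK (E451W mutant); substrates 0.5 mM PEP, 0.1 mM ADP; 7 mM MgCl2; 1 h room temperature; PKLight luminescence normalized to neutral control.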
Sequence of Pyruvate kinase (Leishmania mexicana) (Q27686 2-499 E452W): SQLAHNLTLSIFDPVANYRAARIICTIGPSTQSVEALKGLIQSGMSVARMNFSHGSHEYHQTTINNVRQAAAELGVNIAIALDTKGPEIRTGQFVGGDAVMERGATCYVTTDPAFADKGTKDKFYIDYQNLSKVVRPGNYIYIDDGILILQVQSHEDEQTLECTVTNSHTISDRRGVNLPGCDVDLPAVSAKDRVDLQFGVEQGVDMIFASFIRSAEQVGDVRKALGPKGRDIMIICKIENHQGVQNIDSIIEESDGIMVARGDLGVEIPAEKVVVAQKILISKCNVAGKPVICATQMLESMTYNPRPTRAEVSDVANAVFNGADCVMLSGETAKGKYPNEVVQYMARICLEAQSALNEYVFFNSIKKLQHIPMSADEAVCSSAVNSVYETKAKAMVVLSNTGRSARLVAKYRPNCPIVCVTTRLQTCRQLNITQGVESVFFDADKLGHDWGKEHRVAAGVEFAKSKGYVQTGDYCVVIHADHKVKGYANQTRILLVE

Assay [4] deals with Pyruvate kinase PKM (Homo sapiens) (UniProt P14618). As to the kind of experiment: qHTS Assay for Activators of Human Muscle Pyruvate Kinase (AID 954; active = well fitted curve in the direction sought with a large enough effect, not every such curve was filed as active). Particulars: purified human muscle pyruvate kinase, luciferase-coupled luminescence, 1 h; series mostly up to 57.5 µM. In short, it runs like this:
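ATP production by PKM2 detected via luciferase luminescence after 1 h room-temperature reaction (0.1 nM enzyme, PEP at Km 0.5 mM, ADP 0.1 mM, pH 7.2 imidazole buffer). Inhibition scaled to no-enzyme control; activation referenced to 0.3 nM enzyme wells.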

Assay [5] deals with Alpha-galactosidase A (Homo sapiens) (UniProt P06280). Description: Counterscreen for Glucocerebrosidase Inhibitors: qHTS Assay for Human alpha-Galactosidase at pH 4.5 (AID 992). Particulars: purified enzyme, fluorogenic substrate; series mostly up to 76.9 µM. The method in brief: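 Fluorogenic 1536-well qHTS at pH 4.5 (citrate, Tween-20): 2 nM enzyme, 80 uM 4-MU-alpha-galactoside, 20 min room temperature, NaOH/glycine stop. Titration 0.7 nM to 77 uM, data normalized to no-enzyme and full-activity controls, Hill-fitted AC50.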
Sequence of Alpha-galactosidase A (Homo sapiens) (P06280 whole entry, looked up): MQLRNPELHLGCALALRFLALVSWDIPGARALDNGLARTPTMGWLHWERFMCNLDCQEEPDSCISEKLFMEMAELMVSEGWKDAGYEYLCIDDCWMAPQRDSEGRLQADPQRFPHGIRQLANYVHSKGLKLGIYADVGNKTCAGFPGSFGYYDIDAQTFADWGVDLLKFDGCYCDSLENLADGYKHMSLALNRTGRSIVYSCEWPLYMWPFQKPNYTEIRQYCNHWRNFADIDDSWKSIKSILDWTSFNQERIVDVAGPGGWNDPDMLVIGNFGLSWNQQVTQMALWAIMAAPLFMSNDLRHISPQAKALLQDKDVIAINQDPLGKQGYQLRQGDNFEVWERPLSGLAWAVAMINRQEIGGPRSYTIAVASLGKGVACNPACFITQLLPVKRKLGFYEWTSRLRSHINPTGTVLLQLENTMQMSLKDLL
In general terms: A counterscreen serves to expose hits that act by an unwanted route or on another target.

Assay [6] concerns the target alpha-glucosidase (Oryza sativa, rice) (UniProt Q653V4). Description: Counterscreen for Glucocerebrosidase Inhibitors: qHTS Assay for Rice alpha-Glucosidase at pH 5.0 (AID 997). Particulars: rice alpha-glucosidase enzyme activity; series mostly up to 76.9 µM. The method in brief: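 Endpoint fluorogenic assay at pH 5.0: compounds (0.7 nM to 77 uM) titrated against 4 nM rice enzyme and 400 uM 4-MU-alpha-glucoside for 20 min at room temperature; NaOH/glycine stop, read ex 365/em 440 nm, Hill-fitted AC50.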

Assay [7] can be described thus: NCATS anti-infectives library activity on the primary C. elegans qHTS viability assay (AID 1745855; calls by dose curve; also: potency is read from the fitted curve at half-maximal effect). Particulars: C. elegans worm area imaging, day 7. In short, it runs like this:
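GFP read-out by 488 nm laser cytometry at day 0, 3 and 7, gated on object perimeter, area and peak intensity, scored viability of PE254-GFP-FLuc worms exposed to compound in S medium with bacterial capsules at 21 °C.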

Another assay concerns 7G8. As to the kind of experiment: qHTS profiling for inhibitors of Plasmodium falciparum proliferation (AID 504749). Also: nearly all actives have a fitted effect of over 60% in size. Also: potency is read from the fitted curve at half-maximal effect. Particulars: P. falciparum in erythrocytes, SYBR Green DNA, 72 h; series mostly up to 12.8 µM. In short, it runs like this: (§1)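 Quantitative HTS: compounds pinned into medium, infected erythrocytes added (0.3% parasitemia, 2.5% hematocrit), 72 h culture at 37 C under 5% CO2. Saponin/Triton lysis with SYBR Green I, overnight RT, then fluorescence read.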

Another assay has as its system CP215. The assay is described as above. Particulars: P. falciparum in erythrocytes, SYBR Green DNA, 72 h; series mostly up to 28.7 µM. In short, it runs like this:
as §1

Another assay concerns GB4. The assay is described as above. Particulars: P. falciparum in erythrocytes, SYBR Green DNA, 72 h; series mostly up to 12.8 µM. The method in brief:
as §1

The test system of the next assay is ICS. The description is as above. Particulars: P. falciparum in erythrocytes, SYBR Green DNA, 72 h; series mostly up to 12.8 µM. The method in brief:
as §1

Another assay deals with P93_24. The assay is described as above. Particulars: P. falciparum in erythrocytes, SYBR Green DNA, 72 h; series mostly up to 12.8 µM. The method in brief:
as §1

The nature of assay [8]: S16 Schwann cell PMP22 intronic element beta-lactamase assay (AID 624044; calls by dose curve; also: nearly all actives have a fitted effect of over 15% in size). Particulars: S16 rat Schwann cells, PMP22 element beta-lactamase FRET, 24 h; series mostly up to 17.1 µM. In short, it runs like this:
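Beta-lactamase reporter under a PMP22 intronic regulatory element in stable S16 rat Schwann cells; 24 h compound exposure. 460 nm blue signal normalized between DMSO (0%) and potassium clavulanate, with 535 nm FRET tracking viability; curves classed by r2 and response.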

The target of assay [9] is Phospholipid hydroperoxide glutathione peroxidase GPX4 (Homo sapiens) (UniProt P36969). As to the kind of experiment: Primary qHTS Assay for Inhibitors of Recombinant Selenoprotein Glutathione Peroxidase 4 (GPX4) (AID 1845192). Also: nearly all actives have a fitted effect of over 65% in size. Particulars: recombinant GPX4, GR-coupled NADPH fluorescence, 15 min; series mostly up to 50 µM. The method in brief: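 qHTS, GR-coupled: GPX4 200 nM + cpd 30 min RT → GSH 1 mM, NADPH 0.5 mM, GR 100 nM → CHP 0.5 mM start; fluor 340/450 at t0 and t15 min; no-enzyme wells as control.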
Sequence of Phospholipid hydroperoxide glutathione peroxidase GPX4 (Homo sapiens) (P36969 whole entry, looked up): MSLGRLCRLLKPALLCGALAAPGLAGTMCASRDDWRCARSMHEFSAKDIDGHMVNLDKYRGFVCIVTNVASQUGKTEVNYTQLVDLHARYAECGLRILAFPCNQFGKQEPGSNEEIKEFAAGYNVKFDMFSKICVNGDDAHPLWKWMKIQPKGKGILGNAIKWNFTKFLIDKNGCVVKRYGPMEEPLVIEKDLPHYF

For the next assay, the system named is CP262. Description: qHTS profiling for inhibitors of Plasmodium falciparum proliferation (AID 504749). Also: nearly all actives have a fitted effect of over 60% in size. Also: potency is read from the fitted curve at half-maximal effect. Particulars: P. falciparum in erythrocytes, SYBR Green DNA, 72 h; series mostly up to 12.8 µM. The method in brief: as §1
Assay [10] can be described thus: Viability counterscreen for antagonist of constitutive androstane receptor (CAR) against the NCATS DSHEA and TCM libraries (AID 1794837).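 Also: compound exposure lasted 24 h before viability reading.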 Particulars: CAR reporter cell line viability counterscreen, qHTS; series mostly up to 40 µM. In short, it runs like this:
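Cell viability, CellTiter-Fluor, Ex/Em 405/540 nm, 1 h at 37C. HepG2-CYP2B6-hCAR, 2,500 cells/well; cpds + CITCO 48 uM final (antagonist mode), 24 h, 37C/5% CO2.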

The nature of assay [11]: Viability counterscreen for agonist of constitutive androstane receptor (CAR) against the NCATS DSHEA and TCM libraries (AID 1794838). Particulars: HepG2 cell viability counterscreen, CAR agonist assay, co-treated with 0.75 µM CAR antagonist; series mostly up to 40 µM. The method in brief:
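Viability by CellTiter-Fluor fluorescence, 405/540 nm, after 1 h at 37C. HepG2-CYP2B6-hCAR cells were exposed 24 h to test substances in presence of 0.75 uM PK11195 (final).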

For assay [12], the target named is Cytochrome P450 3A4 (Homo sapiens) (UniProt P08684). As to the kind of experiment: qHTS for inhibitors of CYP3A4 against the NCATS DSHEA and TCM libraries (AID 1919971).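 Also: inhibition lowers luminescence from luciferin made by CYP3A4.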 Particulars: recombinant CYP3A4 enzyme activity, luminescence qHTS; series mostly up to 34.1 µM. The method in brief:
(§2)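 Concentration-response screening with isoform-matched pro-luciferin substrates. The CYP reaction was initiated by NADPH regenerating solution and ran 30-45 min in darkness at room temperature.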

Assay [13] addresses Cytochrome P450 2C19 (Homo sapiens) (UniProt P33261). Description: qHTS for inhibitors of CYP2C19 against the NCATS DSHEA and TCM libraries (AID 1919974).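 Also: luminescence from luciferin released by CYP2C19 oxidation of a pro-luciferin substrate.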 Also: potency is read from the fitted curve at half-maximal effect. Particulars: CYP2C19 enzyme inhibition, luminescence qHTS; series mostly up to 34.1 µM. In short, it runs like this: as §2
The target in assay [14] is Nuclear receptor subfamily 1 group I member 3 (Homo sapiens) (UniProt Q14994). Description: Primary qHTS for agonist of constitutive androstane receptor (CAR) against the NCATS DSHEA and TCM libraries (AID 1794839).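 Also: HepG2 cells expressing human CAR with a CYP2B6 reporter plus PK11195 antagonist.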 Particulars: CAR agonist reporter cells, qHTS luminescence, CAR antagonist co-added at 0.75 µM; series mostly up to 40 µM. In short, it runs like this:
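Luminescence from ONE-Glo luciferase was the agonist read-out in HepG2-CYP2B6-hCAR cells exposed 24 h to test substances. Wells also held the CAR antagonist PK11195 at 0.75 µM final. Viability was by CellTiter-Fluor fluorescence.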

Sequence of Cytochrome P450 3A4 (Homo sapiens) (P08684 whole entry, looked up, canonical isoform): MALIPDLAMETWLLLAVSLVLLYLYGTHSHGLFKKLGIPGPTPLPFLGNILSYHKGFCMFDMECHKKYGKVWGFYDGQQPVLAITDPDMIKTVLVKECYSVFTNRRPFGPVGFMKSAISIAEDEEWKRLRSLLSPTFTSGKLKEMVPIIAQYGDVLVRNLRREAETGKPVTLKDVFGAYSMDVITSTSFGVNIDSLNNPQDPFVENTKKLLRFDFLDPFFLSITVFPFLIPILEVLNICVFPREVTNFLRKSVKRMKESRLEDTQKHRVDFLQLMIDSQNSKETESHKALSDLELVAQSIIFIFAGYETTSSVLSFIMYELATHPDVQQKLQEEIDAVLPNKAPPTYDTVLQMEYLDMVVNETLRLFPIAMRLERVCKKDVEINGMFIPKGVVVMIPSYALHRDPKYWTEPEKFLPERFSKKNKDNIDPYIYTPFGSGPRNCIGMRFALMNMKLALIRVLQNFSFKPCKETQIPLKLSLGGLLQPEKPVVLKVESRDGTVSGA
Sequence of Cytochrome P450 2C19 (Homo sapiens) (P33261 whole entry, looked up): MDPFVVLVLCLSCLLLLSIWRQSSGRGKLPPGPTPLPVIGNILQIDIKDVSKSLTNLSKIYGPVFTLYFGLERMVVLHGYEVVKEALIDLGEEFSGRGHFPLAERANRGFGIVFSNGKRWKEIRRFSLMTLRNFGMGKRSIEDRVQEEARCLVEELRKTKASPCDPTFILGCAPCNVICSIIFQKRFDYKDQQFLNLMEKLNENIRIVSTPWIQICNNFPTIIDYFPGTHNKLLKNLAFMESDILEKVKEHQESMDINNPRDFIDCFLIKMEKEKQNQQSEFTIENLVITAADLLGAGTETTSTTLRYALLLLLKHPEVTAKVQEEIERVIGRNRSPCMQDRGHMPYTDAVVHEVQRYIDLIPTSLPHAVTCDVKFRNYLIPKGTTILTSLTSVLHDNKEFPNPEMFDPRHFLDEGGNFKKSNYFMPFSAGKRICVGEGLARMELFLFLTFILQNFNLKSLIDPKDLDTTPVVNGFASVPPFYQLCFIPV
Sequence of Muscarinic acetylcholine receptor M1 (Rattus norvegicus) (P08482 whole entry, looked up): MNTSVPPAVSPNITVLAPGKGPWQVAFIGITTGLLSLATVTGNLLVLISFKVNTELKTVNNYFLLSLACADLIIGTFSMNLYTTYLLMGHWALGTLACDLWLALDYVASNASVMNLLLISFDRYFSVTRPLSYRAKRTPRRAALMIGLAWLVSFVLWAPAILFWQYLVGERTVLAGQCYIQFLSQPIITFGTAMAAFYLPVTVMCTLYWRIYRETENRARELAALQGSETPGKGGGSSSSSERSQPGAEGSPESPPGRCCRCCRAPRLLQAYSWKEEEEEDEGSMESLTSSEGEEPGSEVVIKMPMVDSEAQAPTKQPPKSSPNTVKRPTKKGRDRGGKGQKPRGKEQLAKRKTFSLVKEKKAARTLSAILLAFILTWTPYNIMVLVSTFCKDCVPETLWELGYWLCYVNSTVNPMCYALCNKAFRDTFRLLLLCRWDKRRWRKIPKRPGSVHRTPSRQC
Sequence of Pyruvate kinase PKM (Homo sapiens) (P14618 whole entry, looked up): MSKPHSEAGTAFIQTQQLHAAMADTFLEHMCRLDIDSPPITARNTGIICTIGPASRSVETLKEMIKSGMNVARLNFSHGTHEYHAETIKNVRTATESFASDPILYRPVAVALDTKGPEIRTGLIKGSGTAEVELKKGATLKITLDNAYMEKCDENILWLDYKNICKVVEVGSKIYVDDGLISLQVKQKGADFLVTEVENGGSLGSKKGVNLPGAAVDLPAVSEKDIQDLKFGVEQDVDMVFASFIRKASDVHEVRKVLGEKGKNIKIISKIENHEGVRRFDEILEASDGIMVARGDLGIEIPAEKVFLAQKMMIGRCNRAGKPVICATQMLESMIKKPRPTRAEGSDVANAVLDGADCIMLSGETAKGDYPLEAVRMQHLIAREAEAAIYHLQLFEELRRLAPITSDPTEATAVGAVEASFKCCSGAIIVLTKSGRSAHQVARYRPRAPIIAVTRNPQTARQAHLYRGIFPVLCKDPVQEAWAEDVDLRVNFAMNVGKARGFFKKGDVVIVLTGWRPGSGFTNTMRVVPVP
Sequence of Guanine nucleotide-binding protein G(i) subunit alpha-1 (Homo sapiens) (P63096 whole entry, looked up): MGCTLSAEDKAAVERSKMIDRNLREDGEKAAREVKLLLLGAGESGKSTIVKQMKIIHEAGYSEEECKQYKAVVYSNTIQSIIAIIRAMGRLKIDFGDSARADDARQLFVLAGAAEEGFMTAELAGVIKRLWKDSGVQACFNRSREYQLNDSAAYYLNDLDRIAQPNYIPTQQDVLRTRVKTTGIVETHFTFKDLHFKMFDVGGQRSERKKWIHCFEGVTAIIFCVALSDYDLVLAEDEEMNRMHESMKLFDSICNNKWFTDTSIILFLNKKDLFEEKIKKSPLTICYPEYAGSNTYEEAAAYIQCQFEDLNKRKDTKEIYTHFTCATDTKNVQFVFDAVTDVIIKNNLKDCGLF
Sequence of Nuclear receptor subfamily 1 group I member 3 (Homo sapiens) (Q14994 whole entry, looked up): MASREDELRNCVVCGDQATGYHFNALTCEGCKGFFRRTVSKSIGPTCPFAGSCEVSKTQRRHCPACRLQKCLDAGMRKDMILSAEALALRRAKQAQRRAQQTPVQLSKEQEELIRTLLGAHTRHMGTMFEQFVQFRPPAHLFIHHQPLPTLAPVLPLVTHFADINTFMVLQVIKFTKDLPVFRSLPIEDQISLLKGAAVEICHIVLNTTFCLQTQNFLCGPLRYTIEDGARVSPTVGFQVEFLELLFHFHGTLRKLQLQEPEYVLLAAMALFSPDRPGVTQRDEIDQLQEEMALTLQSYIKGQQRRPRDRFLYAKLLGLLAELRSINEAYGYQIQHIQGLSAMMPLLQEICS

With `NC(=NCc1ccc(Cl)c(Cl)c1)NC(=O)c1nc(Cl)c(N)nc1N`, the Potency entry in [1] and in assay [2] was “inactive” in each case. The call in assay [3], in assay [4], in assay [5] and in assay [6] was inactive.
In the case of `Cc1cc(/C=C\c2ccc3cc(N(C)C)ccc3[n+]2C)c(C)n1-c1ccccc1`, the Potency in [7] was 29 µM (active); with 7G8 it was 0.398 µM (active); with CP215, 3.22 µM (active); with GB4, 3.22 µM (active); with ICS, 0.562 µM (active); in the assay on P93_24 it was 0.708 µM (active).
Consider `CN(C)CC/C=C1\c2ccccc2CSc2ccccc21`, for which the molecule was called inactive in assay [8] and in assay [9]. Further, the Potency result in the assay with CP262 is “inactive”.
As for `O=c1cc(-c2ccc(O)cc2)oc2cc(O[C@H]3OC(CO)C(O)C(O)C3O)cc(O)c12` (some centres not stated), the result in assay [10], in assay [11] and in assay [12] was inactive. The Potency result in assay [13] was “inactive”.
For the molecule `O=c1ccc2ccc(O)cc2o1`, the result in assay [10] and in assay [14] was inactive.
With `CC(C)N1CCN(c2ccc(OC[C@@H]3CO[C@@](Cn4cncn4)(c4ccc(Cl)cc4Cl)O3)cc2)CC1`, the call in assay [8] and in [9] was inactive. Also, the Potency result with CP262 and in the assay with ICS was “inactive” throughout.
As for `NC(Cc1c[nH]c2ccccc12)C(=O)O` (configuration not stated), the result in assay [12] was inactive. The Potency in [13] was 3.16 µM (active).
